Measurements reported in the supplement of paper PMC3334620.
In all, about 33,000 sequences were measured (“E-score (-0.5 to 0.5)”: median about -0.036, highest 2% from about 0.37 on). The sample as a whole holds a higher share of the highest values than the screen did.

Molecular target: T1, Yer064c (UniProt P40041)
T1 sequence: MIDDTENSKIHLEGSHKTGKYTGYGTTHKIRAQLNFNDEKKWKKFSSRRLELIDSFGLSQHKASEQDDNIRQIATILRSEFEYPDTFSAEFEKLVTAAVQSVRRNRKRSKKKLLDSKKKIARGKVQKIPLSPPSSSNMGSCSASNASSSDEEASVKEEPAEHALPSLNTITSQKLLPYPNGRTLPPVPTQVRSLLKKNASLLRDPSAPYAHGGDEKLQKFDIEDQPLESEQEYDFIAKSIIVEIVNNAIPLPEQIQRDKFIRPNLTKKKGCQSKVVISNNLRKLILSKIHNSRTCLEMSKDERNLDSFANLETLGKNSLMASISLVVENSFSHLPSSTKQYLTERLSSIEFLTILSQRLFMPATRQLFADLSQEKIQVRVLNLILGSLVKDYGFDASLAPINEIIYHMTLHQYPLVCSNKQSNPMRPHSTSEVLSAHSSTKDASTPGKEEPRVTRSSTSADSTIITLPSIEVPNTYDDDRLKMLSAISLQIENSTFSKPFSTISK
Assay: PBM E-score (8-mer binding enrichment) (E-score (-0.5 to 0.5)); higher = stronger / more preferred TF binding
Settings: protein concentration: 200 nM; construct: GST-full length
Experimental: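 Universal 'all 10-mer' protein binding microarrays (Agilent AMADID 015681) probed with GST-tagged S. cerevisiae TFs (full-length or DBD) made by in vitro transcription/translation (PURExpress), about 100-200 nM. Bound TF was detected with fluorescent anti-GST. Each ungapped 8-mer (which stands for itself and its reverse complement) is scored by the PBM enrichment score (E-score), a modified Wilcoxon-Mann-Whitney statistic from -0.5 to +0.5, computed with the Universal PBM Analysis Suite. Scale: above 0.35 generally sequence-specific binding.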

First: ACCGGCGG
Second: CCAGATGC
The “PBM E-score” value of the first is lower: -0.156 for the first, 0.0961 for the second.

First: AGCTAGAT
Second: AACCCCAG
The “PBM E-score” value of the first is lower: -0.12 for the first, -0.047 for the second.

Going from GGCAACTA to CCCATCTA, the “PBM E-score” value falls from -0.0239 to -0.0727.

First: CAAACGAC
Second: GTGTGCGA
The “PBM E-score” value of the first is higher: 0.0734 for the first, 0.0296 for the second.

Going from AGATCTTA to GACGTTCA, the “PBM E-score” value falls from 0.137 to -0.12.

Compared with GCATTTCC, AGAACACA is higher in “PBM E-score” value: -0.0262 for the first, 0.0627 for the second.

First: CAAAGTCA
Second: AAAAGTCT
The “PBM E-score” value of the first is higher: 0.399 for the first, 0.0759 for the second.

Compared with GAAAGTCA, AAAAGTCC is lower in “PBM E-score” value: 0.428 for the first, -0.0242 for the second.

Going from TAAAGTAA to TAAAGTTA, the “PBM E-score” value rises from 0.049 to 0.106.

First: GAAAGTTA
Second: GAAAGTCC
The “PBM E-score” value of the first is higher: 0.137 for the first, -0.215 for the second.

Compared with CAAAGTCC, AAAAGTCA is higher in “PBM E-score” value: -0.222 for the first, 0.374 for the second.

Going from CAAAGTCG to TAAAGTCA, the “PBM E-score” value rises from 0.167 to 0.413.

Compared with ACCACGGG, AGCAGGAG is higher in “PBM E-score” value: -0.0993 for the first, -0.0429 for the second.

First: GGCATACA
Second: GATTCGAA
The “PBM E-score” value of the first is lower: -0.226 for the first, 0.207 for the second.

Compared with CTCGGTGA, ACTACGAT is higher in “PBM E-score” value: 0.137 for the first, 0.233 for the second.

Going from CCCATGCC to CCCAGAGG, the “PBM E-score” value falls from -0.231 to -0.276.

First: AAGTCAGA
Second: CAGTCAGG
The “PBM E-score” value of the first is higher: 0.341 for the first, 0.333 for the second.

Compared with AAGTCAGC, GAGTCAGC is higher in “PBM E-score” value: 0.422 for the first, 0.48 for the second.

First: CAGTCAGA
Second: CAGTCAGC
The “PBM E-score” value of the first is lower: 0.361 for the first, 0.406 for the second.

First: AAGTCAGT
Second: ATGTCAGC
The “PBM E-score” value of the first is higher: 0.362 for the first, -0.0283 for the second.

Compared with GCGTCAGC, AATCTTAC is higher in “PBM E-score” value: -0.304 for the first, 0.183 for the second.

Going from ATTTGTCG to GACTCAGC, the “PBM E-score” value rises from -0.0532 to 0.457.

Going from AACTCAGA to CACTCAGC, the “PBM E-score” value falls from 0.164 to -0.0645.

First: AACTCAGC
Second: CACTCAGA
The “PBM E-score” value of the first is lower: 0.022 for the first, 0.0961 for the second.

Compared with GACTCAGA, GGCGCGAA is lower in “PBM E-score” value: 0.458 for the first, -0.0884 for the second.

Going from AACGTGGC to ACCCTAGA, the “PBM E-score” value rises from -0.0783 to -0.0589.

Going from ACCTCGGC to GATCACCC, the “PBM E-score” value rises from -0.153 to 0.00825.

First: AACCACCT
Second: AATCACCA
The “PBM E-score” value of the first is lower: 0.0325 for the first, 0.374 for the second.

Compared with CATCACCC, CATCACCG is higher in “PBM E-score” value: -0.0525 for the first, 0.156 for the second.

First: AAGCACCG
Second: AATCACCG
The “PBM E-score” value of the first is lower: -0.164 for the first, 0.42 for the second.

Going from AATCACCT to TATCACCA, the “PBM E-score” value falls from 0.438 to -0.0277.

Going from AAACACCT to AATCACCC, the “PBM E-score” value rises from 0.129 to 0.426.

Going from CATCACCA to AGAAGAAC, the “PBM E-score” value falls from -0.0269 to -0.146.

Compared with ACCAGACT, ACGGCTAT is lower in “PBM E-score” value: 0.0775 for the first, -0.24 for the second.

Going from GGTTTACA to CGTGCACG, the “PBM E-score” value rises from -0.0888 to 0.0709.

Going from CCTGAGGA to ACGGTATG, the “PBM E-score” value falls from 0.00765 to -0.0999.

Going from CTGATTAC to AGGATTAA, the “PBM E-score” value falls from 0.375 to 0.253.

Going from CCGATTAC to GAGATTAA, the “PBM E-score” value rises from -0.132 to 0.245.

Compared with ATGATTAA, GGGATTAA is lower in “PBM E-score” value: 0.472 for the first, 0.166 for the second.

First: CGGATTAA
Second: CAGATTAA
The “PBM E-score” value of the first is higher: 0.208 for the first, 0.183 for the second.

Going from CTGATTAA to ACGATTAA, the “PBM E-score” value falls from 0.405 to 0.26.

Going from GTGATTAA to CGGATTAC, the “PBM E-score” value falls from 0.452 to 0.0966.

First: GAAACTAC
Second: CCGAGGAC
The “PBM E-score” value of the first is higher: 0.00139 for the first, -0.0294 for the second.

First: AGCAAAAC
Second: CATCCGAA
The “PBM E-score” value of the first is lower: -0.0941 for the first, 0.123 for the second.

Going from ATGGAAAG to CATATTGG, the “PBM E-score” value rises from -0.0473 to -0.027.

Going from ATATCTAA to AGCAGGTA, the “PBM E-score” value falls from 0.128 to -0.131.

First: CCTGCGCA
Second: TATAATCA
The “PBM E-score” value of the first is lower: -0.352 for the first, 0.387 for the second.

Going from TATAATAA to TATAATGA, the “PBM E-score” value rises from 0.115 to 0.256.

First: GATAATAA
Second: GATAATCC
The “PBM E-score” value of the first is lower: -0.0817 for the first, -0.0741 for the second.

Going from CATAATCG to CATAATCC, the “PBM E-score” value falls from 0.109 to -0.0164.

Compared with AATAATCA, AATAATCC is lower in “PBM E-score” value: 0.382 for the first, 0.0648 for the second.

First: AATAATCG
Second: CATAATCA
The “PBM E-score” value of the first is lower: 0.104 for the first, 0.413 for the second.

First: GATAATCA
Second: CCTTTACC
The “PBM E-score” value of the first is higher: 0.384 for the first, -0.149 for the second.

Going from GAGCGTAA to CCCCTGCC, the “PBM E-score” value falls from 0.0724 to -0.204.

Going from ATACTCTC to AGAAGGGG, the “PBM E-score” value falls from 0.00838 to -0.324.

First: GCCAGCAA
Second: GGTCCATA
The “PBM E-score” value of the first is lower: -0.238 for the first, -0.194 for the second.

Going from AAACGATG to ATAGTCAC, the “PBM E-score” value rises from -0.0198 to 0.481.

First: ATCGTCAT
Second: ATAGTCAT
The “PBM E-score” value of the first is lower: 0.0309 for the first, 0.489 for the second.

First: CTAGTAAG
Second: ATAGTCCA
The “PBM E-score” value of the first is lower: 0.0365 for the first, 0.213 for the second.

First: CTAGTCCA
Second: ATCGTCAA
The “PBM E-score” value of the first is higher: 0.109 for the first, 0.0919 for the second.

Compared with ATCGTCAC, ATAGTCAA is higher in “PBM E-score” value: -0.00908 for the first, 0.402 for the second.

First: CTAGTCAG
Second: ATAGTCCC
The “PBM E-score” value of the first is higher: 0.418 for the first, 0.148 for the second.

Compared with ATAGTAAT, AACCTATA is lower in “PBM E-score” value: 0.291 for the first, 0.0106 for the second.

First: CCGCGATA
Second: GTTGGTGA
The “PBM E-score” value of the first is lower: -0.0471 for the first, 0.115 for the second.

AGAAACAG and GCTCCAAC are the same in “PBM E-score” value: -0.164 for the first, -0.164 for the second.

Compared with GTCGTACA, AGGGCGAC is lower in “PBM E-score” value: 0.19 for the first, -0.0248 for the second.

Compared with CTACAGAC, CCCATTAA is higher in “PBM E-score” value: -0.184 for the first, -0.0295 for the second.

Compared with GGGTCGAA, GAGGCGGA is lower in “PBM E-score” value: 0.0364 for the first, -0.0783 for the second.

First: CCCCCCAA
Second: GACGAAGA
The “PBM E-score” value of the first is lower: -0.315 for the first, 0.0944 for the second.

Compared with GTGGGTTA, CTAGTCGC is higher in “PBM E-score” value: 0.103 for the first, 0.316 for the second.

Compared with ATAGTCGC, ATAGTCAG is higher in “PBM E-score” value: 0.389 for the first, 0.454 for the second.

First: ATAGTCCG
Second: ATAGTCTG
The “PBM E-score” value of the first is higher: 0.316 for the first, 0.177 for the second.

Going from ATAGTCGG to ACAGAAGG, the “PBM E-score” value falls from 0.256 to -0.0367.

Compared with CTGCATCA, AGGATCGG is lower in “PBM E-score” value: -0.0294 for the first, -0.209 for the second.

First: CGGGCTCC
Second: CATGAGTA
The “PBM E-score” value of the first is lower: -0.307 for the first, 0.341 for the second.

Going from GCTGAGTA to AATGAGGA, the “PBM E-score” value falls from 0.212 to -0.00162.

Compared with GATGAGTA, AATGAGTA is lower in “PBM E-score” value: 0.429 for the first, 0.389 for the second.

Compared with AATGAGCA, CGAGATTC is higher in “PBM E-score” value: -0.0702 for the first, 0.0578 for the second.

First: AAGTTGTA
Second: ATGGGGCG
The “PBM E-score” value of the first is higher: -0.0146 for the first, -0.111 for the second.

First: AATTAATT
Second: TACTTATA
The “PBM E-score” value of the first is higher: 0.177 for the first, 0.116 for the second.

Compared with GACTTATA, GACTTATC is lower in “PBM E-score” value: 0.387 for the first, 0.307 for the second.

Compared with TCTCCCCA, CCGACAGC is lower in “PBM E-score” value: -0.153 for the first, -0.394 for the second.

Going from AGGGAGTA to CGGGAGTA, the “PBM E-score” value falls from 0.0389 to -0.0367.

Compared with AGGGAGTG, CGGGAGAC is higher in “PBM E-score” value: -0.175 for the first, 0.106 for the second.

First: CGGGAGTC
Second: AGGGAGTC
The “PBM E-score” value of the first is lower: 0.413 for the first, 0.44 for the second.

Compared with GCTACCAA, CGAGCCGC is higher in “PBM E-score” value: -0.00248 for the first, -0.00093 for the second.

First: GGACGACC
Second: CGGGCACA
The “PBM E-score” value of the first is lower: -0.23 for the first, -0.212 for the second.
